Source: PubChem BioAssay AID1458 (National Center for Advancing Translational Sciences (NCATS), 2008)
Among all 210,000 compounds or so, about 5,900 (2.8%) were called active. A call without a number means that no potency is given here. Another 5% or so got no clear call; they are omitted. Calls come from the whole dose curve; as a rule, active = well fitted activation curve with a large enough effect; inconclusive = small, poorly fitted or top-dose-only effect; inactive = no such curve, though single readings can be large or run the other way. The full list was thinned out, with actives kept by preference.

assay: qHTS Assay for Enhancers of SMN2 Splice Variant Expression; settings: HEK293 SMN2-luciferase splicing reporter, luminescence, 30-36 h; series mostly up to 46.1 µM; note: nearly all actives have a fitted effect of over 55% in size
Summary of the method: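 HEK293 cells carry an SMN2 minigene-luciferase reporter in which exon 7 inclusion puts luciferase in frame. Cells were seeded at 2000 cells/well, attached for 10-12 hours, then exposed to compounds for 30-36 hours at 37C before ONE-Glo luminescence.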
Potency is the fitted concentration of half-maximal effect.

With `O=C(Cn1c(=O)n(Cc2cccs2)c(=O)c2cccnc21)Nc1ccc(F)cc1` as the molecule, how does the Potency read?
Its Potency is “inactive”.

Which Potency does the source give for `N#Cc1c(NC(=O)CCCl)sc2c1CCCCC2` here?
Its Potency is “inactive”.

For `O=C(Nc1ccc(Cl)cn1)c1ccc2c(c1)OCCO2`, which Potency is on record?
The Potency was 2.51 µM (active).

Which Potency does the source give for `CCOc1cc(NC(=O)c2ccccn2)c(OCC)cc1NC(=O)c1ccc(OC)cc1` here?
Its Potency is “inactive”.

With `COc1ccc(-n2nc(C(=O)NCCc3ccc(Cl)cc3)c3c4ccccc4n(C)c3c2=O)cc1Cl` as the molecule, how does the Potency read?
Its Potency is “inactive”.

For `O=C(NC1CC1)c1cccc(Br)c1`, which Potency is on record?
The Potency was “inactive”.

With `c1ccc(CCc2nc(-c3ccncc3)no2)cc1` as the molecule, how does the Potency read?
The Potency was “inactive”.

With `Cc1ccc(C)c(Cn2c(CCCNC(=O)C3CCCCC3)nc3ccccc32)c1` as the molecule, how does the Potency read?
The Potency was “inactive”.

Which Potency does the source give for `Oc1cccc2ccc(/C=C/c3ccc(Br)s3)nc12` here?
The Potency was 8.91 µM (active).

For `Cc1ccc(-n2nc(C)c(C(=O)O)c2-n2cccc2)cc1`, which Potency is on record?
The Potency was “inactive”.

With `COc1ccc(C(=O)CSc2nccc(=O)[nH]2)cc1` as the molecule, how does the Potency read?
Its Potency is “inactive”.

Which Potency does the source give for `Cc1ccc(NC(=O)CN2C(=O)C(c3ccc(F)cc3)=NC23CCCCCC3)c(C)c1` here?
The Potency was “inactive”.

Which Potency does the source give for `Cc1cc(C)c2nc(NC(=O)c3ccc4c(c3)OCO4)sc2c1` here?
The Potency was “inactive”.

With `COc1ccc(-c2nc(-c3ccccc3)no2)c(OC)c1` as the molecule, how does the Potency read?
The Potency was 0.447 µM (active).

For `CCOC(=O)c1c(NC(=O)CSc2cn(CCNC(=O)c3cccc(C(F)(F)F)c3)c3ccccc23)sc2c1CCC2`, which Potency is on record?
Its Potency is “inactive”.

With `Cc1ccc(C(=O)Nc2ccc(C(=O)O)cc2)cc1S(=O)(=O)Nc1ccccc1` as the molecule, how does the Potency read?
The Potency was “inactive”.

With `CCS(=O)(=O)n1nc(-c2ccccc2)nc1SCc1ccccc1` as the molecule, how does the Potency read?
Its Potency is 22.4 µM (active).

For `COc1ccc(OC)c(N=Cc2c(O)[nH]c3ccccc23)c1`, which Potency is on record?
Its Potency is “inactive”.

Which Potency does the source give for `CCOc1ccc(-c2cc(C)n3nc(C(=O)Nc4ccc(C)c(C)c4)cc3n2)cc1` here?
The Potency was “inactive”.

For `Cc1cccc(N2CCN(c3c(CN4CCCC4)c(=O)oc4ccccc34)CC2)c1C`, which Potency is on record?
The Potency was “inactive”.

For `COc1cc2nc(NCC(C)c3ccccc3)n3nc(-c4ccccc4)nc3c2cc1OC` (configuration not stated), which Potency is on record?
Its Potency is “inactive”.

For `O=C(C(=O)N1CCc2ccccc2C1)N1CCc2ccccc2C1`, which Potency is on record?
Its Potency is “inactive”.

Which Potency does the source give for `O=c1c(-c2ccccc2)coc2cc(O)ccc12` here?
Its Potency is 22.4 µM (active).

Which Potency does the source give for `CCc1cccc(OC2OC(CO)C(O)C(O)C2NC(C)=O)c1` (configuration not stated) here?
The Potency was “inactive”.

With `COc1ccc(OCc2cccc(C(=O)N3CCCC3)c2)cc1` as the molecule, how does the Potency read?
Its Potency is 2.51 µM (active).

With `COc1cc(OC)cc(C(=O)OCC(=O)Nc2ccc(F)cc2F)c1` as the molecule, how does the Potency read?
The Potency was “inactive”.

With `CCc1nonc1NC(=O)c1oc2ccc(Cl)cc2c1C` as the molecule, how does the Potency read?
Its Potency is “inactive”.

For `CCc1ccccc1NC(=O)c1cc(-c2ccc3c(c2)OCO3)on1`, which Potency is on record?
Its Potency is “inactive”.

For `CCOC(=O)c1ccc(NC2=CC(c3ccc(OCC)cc3)N(c3ccc(C(=O)OCC)cc3)C2=O)cc1` (configuration not stated), which Potency is on record?
Its Potency is “inactive”.

With `Cc1ccc(C(=O)CS(C)(=O)=O)cc1` as the molecule, how does the Potency read?
The Potency was “inactive”.

Which Potency does the source give for `OC(c1nnc(-c2ccccc2)o1)c1cccs1` (configuration not stated) here?
Its Potency is “inactive”.

For `O=C(NC1=NCCS1)c1ccc(Cl)s1`, which Potency is on record?
The Potency was 15.8 µM (active).

For `COc1cccc(-c2nc3n(n2)C(c2ccccc2Cl)C(C(N)=O)=C(C)N3)c1` (configuration not stated), which Potency is on record?
The Potency was 15.8 µM (active).

Which Potency does the source give for `O=C(Nc1ccc(OC(F)(F)F)cc1)c1cc2c(=O)n3ccccc3nc2s1` here?
The Potency was “inactive”.

With `COc1cccc(C(=O)Nc2cc3c(cc2Br)OCCCO3)c1` as the molecule, how does the Potency read?
Its Potency is 10 µM (active).

With `O=C(Nc1cc(C(F)(F)F)ccc1Cl)c1cc2nc(-c3ccc4c(c3)OCO4)cc(C(F)(F)F)n2n1` as the molecule, how does the Potency read?
Its Potency is “inactive”.

With `Nc1nonc1-c1noc(-c2ccc(Br)o2)n1` as the molecule, how does the Potency read?
The Potency was “inactive”.

For `COc1cc(Nc2nc(-c3ccc(OC)c(OC)c3)nc3ccccc23)cc(OC)c1`, which Potency is on record?
The Potency was “inactive”.

With `C(=N\Nc1ccc2ccccc2n1)/c1ccc2c(c1)OCO2` as the molecule, how does the Potency read?
Its Potency is “inactive”.

For `O=C(NCCC1=CCCCC1)c1ccc2c(c1)N(Cc1ccccc1F)C(=O)c1ccccc1S2(=O)=O`, which Potency is on record?
The Potency was “inactive”.

For `C=CC(C1=CC(=O)C=CC1=O)c1ccc(O)cc1` (configuration not stated), which Potency is on record?
Its Potency is “inactive”.

With `CCOc1ccc(S(=O)(=O)Nc2ccc3oc4c(c3c2)CC(C)CC4)cc1` (configuration not stated) as the molecule, how does the Potency read?
The Potency was “inactive”.

Which Potency does the source give for `COc1ccc(C(=O)Nc2nc(-c3ccc(S(=O)(=O)N4CCOCC4)cc3)cs2)cc1` here?
The Potency was “inactive”.

With `CCn1cc(C(=O)NCc2ccccc2)c(=O)c2cc(S(=O)(=O)N3CCCCC3)ccc21` as the molecule, how does the Potency read?
Its Potency is “inactive”.

With `CSCCC(Nc1nc2ccccc2s1)C(=O)O` (configuration not stated) as the molecule, how does the Potency read?
The Potency was “inactive”.

With `Cn1c2ccccc2c(=O)c2c(=O)n(Cc3ccco3)c(COc3ccccc3)nc21` as the molecule, how does the Potency read?
Its Potency is 35.5 µM (active).

Which Potency does the source give for `Cc1ccc(Nc2c(-c3ccc(Cl)cc3)nc3sccn23)c(C)c1` here?
The Potency was “inactive”.

With `COc1ccc(C2(Nc3cccc(F)c3)C(=O)c3ccccc3C2=O)cc1` as the molecule, how does the Potency read?
Its Potency is “inactive”.

For `Cc1cc(C)nc(NS(=O)(=O)c2ccc(NC(=O)c3cc(=O)c4ccc(C)c(C)c4o3)cc2)n1`, which Potency is on record?
The Potency was “inactive”.

Which Potency does the source give for `CCOC(=O)c1ccc(-c2ccc(C(=O)Nc3cccnc3)o2)cc1` here?
Its Potency is 6.31 µM (active).

With `Cc1cc(-c2ccccc2)n2nc(-c3ccccc3)cc2n1` as the molecule, how does the Potency read?
The Potency was “inactive”.

For `N/C(=N\OC(=O)c1cc(-c2ccccc2)nc2ccccc12)c1ccncc1`, which Potency is on record?
Its Potency is “inactive”.
